Data reported in PubChem BioAssay (Tox21).
Values joined by “and” are separate entries in the source; they are usually repeats but may differ in a detail not shown here. Identical values can stand only once. Records with an inconclusive call do not appear. Active and inactive are the calls of the source. Unless noted, the call rests on the fitted dose curve; in most records, active means well fitted curve in the direction sought with a large enough effect in the repeat runs; inconclusive means weak or mixed curves; inactive means no such curve, though single readings can be large; an effect the other way counts as inactive or inconclusive.

Tests used:
[1] = target: Peroxisome proliferator-activated receptor delta (Homo sapiens) (UniProt Q03181); assay: qHTS assay to identify small molecule agonists of the peroxisome proliferator-activated receptor delta (PPARd) signaling pathway (AID 743212; calls by dose curve;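 further: HEK293H cells with PPARd UAS beta-lactamase reporter GeneBLAzer system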)
Procedure, shortened: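 Steps: seed PPARd-bla HEK293H cells; incubate 5 h, 37 C, 5% CO2; add compounds in DMSO; incubate, 37 C; add LiveBLAzer B/G FRET substrate; hold 2 h at room temperature; measure fluorescence.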

[2] = qHTS assay to identify small molecule antagonists of the peroxisome proliferator-activated receptor delta (PPARd) signaling pathway - cell viability counter screen (AID 743213); further: nearly all actives have a fitted effect of over 50% in size; further: potency means the concentration at half of the fitted maximal effect
Procedure, shortened: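 CellTiter-Glo was added to PPARd-bla HEK293H wells following 17 h compound treatment in the presence of 300 nM L165041. Luminescence was recorded after 30 min at room temperature.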

[3] = qHTS assay to identify small molecule antagonists of the farnesoid-X-receptor (FXR) signaling pathway - cell viability counter screen (AID 743221; active means well fitted cell-killing curve with a large enough effect in the repeat runs, not every such curve was filed as active; further: nearly all actives have a fitted effect of over 50% in size; further: potency means the concentration at half of the fitted maximal effect)
Procedure, shortened: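 Cytotoxicity is taken from ATP luminescence (CellTiter-Glo, 30 min, room temperature) in FXR-bla HEK 293T cells previously incubated 16 h at 37 C with compound and chenodeoxycholic acid at 50 uM final.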

[4] = qHTS assay to identify small molecule agonists of the vitamin D receptor (VDR) signaling pathway - cell viability counter screen (AID 743224); further: nearly all actives have a fitted effect of over 50% in size; further: potency means the concentration at half of the fitted maximal effect
Procedure, shortened: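 CellTiter-Glo viability readout on VDR-bla cells, measured after 16 h of compound treatment at 37C in the same wells.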

[5] = qHTS assay to identify small molecule antagonists of the vitamin D receptor (VDR) signaling pathway - cell viability counter screen (AID 743225); further: nearly all actives have a fitted effect of over 50% in size; further: potency means the concentration at half of the fitted maximal effect
Procedure, shortened: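 Same-well multiplex: following 16 h treatment of HEK 293T cells carrying a UAS-driven beta-lactamase reporter with compound and agonist (3 nM final), and a 2 h FRET substrate step, CellTiter-Glo was added and luminescence read after 30 min.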

[6] = qHTS assay to identify small molecule antagonists of the retinoid-related orphan receptor gamma (ROR-gamma) signaling pathway - cell viability counter screen (AID 1159520); further: nearly all actives have a fitted effect of over 50% in size; further: potency means the concentration at half of the fitted maximal effect
Procedure, shortened: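 Cytotoxicity was read from cellular ATP (CellTiter-Glo luminescence) after 16 hr at 37 C with 1 uM doxycycline induction. The inducer was added 2 hr after compound transfer to Tet-on ROR gamma CHO cells.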

[7] = target: Nuclear receptor ROR-gamma (Homo sapiens) (UniProt P51449); assay: qHTS assay to identify small molecule antagonists of the retinoid-related orphan receptor gamma (ROR-gamma) signaling pathway (AID 1159521; further: nearly all actives have a fitted effect of over 50% in size; further: potency means the concentration at half of the fitted maximal effect)
Procedure, shortened: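 Inducible-expression reporter assay: doxycycline (1 uM final) switched on RORγ in CHO cells bearing a ROR response element-luciferase construct, with test compounds present from 2 h beforehand. Decreased luminescence after 16 h defined antagonist activity.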

[8] = qHTS assay to identify small molecule agonists of the AP-1 signaling pathway (AID 1159526; calls by dose curve; further: potency means the concentration at half of the fitted maximal effect)
[9] = qHTS assay to identify small molecule agonists of the RXR signaling pathway - cell viability counter screen (AID 1159529); further: nearly all actives have a fitted effect of over 50% in size; further: potency means the concentration at half of the fitted maximal effect
Procedure, shortened: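 Counter screen: CellTiter-Glo luminescence. Cells: RXR-alpha-UAS-bla HEK 293T. Medium: 2% charcoal-stripped FBS. Treatment: 16 h, 37 C. Reagent incubation: 30 min, RT.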

[10] = target: Retinoic acid receptor RXR-alpha (Homo sapiens) (UniProt P19793); assay: qHTS assay to identify small molecule agonists of the RXR signaling pathway (AID 1159527; calls by dose curve; further: nearly all actives have a fitted effect of over 35% in size)
Procedure, shortened: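 Compounds in DMSO were added to RXR-alpha-UAS-bla HEK 293T cells kept in 2% charcoal-stripped serum, and incubated 16 hr at 37 C with 5% CO2. Reporter signal came from a 2 hr B/G FRET substrate step.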

[11] = qHTS assay to identify small molecule agonists of the AP-1 signaling pathway - cell viability counter screen (AID 1159525; calls by dose curve; further: nearly all actives have a fitted effect of over 55% in size; further: potency means the concentration at half of the fitted maximal effect)
Procedure, shortened: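 Intracellular ATP by Cell Titer Glo luminescence (30 min, RT) in the same ME-180 AP-1-bla wells after the 5 h compound exposure at 37 °C. Normalised to tetra n-octyl ammonium bromide and DMSO controls.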

[12] = target: Bile acid receptor (Homo sapiens) (UniProt Q96RI1); assay: qHTS assay to identify small molecule antagonists of the farnesoid-X-receptor (FXR) signaling pathway (AID 743217; active means well fitted inhibition curve with a large enough effect in the signal ratio in the repeat runs, not every such curve was filed as active; the % refers to the signal ratio; further: potency means the concentration at half of the fitted maximal effect)
Procedure, shortened: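 Test compounds are pin-transferred onto FXR-bla HEK 293T cells, then chenodeoxycholic acid is added at 50 uM final. After 16 h at 37 °C, LiveBLAzer B/G substrate is applied for 2 h at room temperature and fluorescence read.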

[13] = qHTS assay to identify small molecule agonists of the farnesoid-X-receptor (FXR) signaling pathway - cell viability counter screen (AID 743218); further: potency means the concentration at half of the fitted maximal effect; nearly all actives have a fitted effect of over 45% in size
Procedure, shortened: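 Quantitative HTS counter screen measuring ATP-based viability via CellTiter-Glo luminescence in HEK 293T cells carrying a UAS-driven beta-lactamase reporter, after 16 h compound exposure at 37 C.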

[14] = target: Bile acid receptor (Homo sapiens) (UniProt Q96RI1); assay: qHTS assay to identify small molecule agonists of the farnesoid-X-receptor (FXR) signaling pathway (AID 743220; active means well fitted activation curve with a large enough effect in the signal ratio in the repeat runs, not every such curve was filed as active; the % refers to the signal ratio)
Procedure, shortened: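 FXR-UAS-bla HEK 293T cells carrying a UAS-driven beta-lactamase reporter were plated for 5 h at 37C/5% CO2, then exposed to DMSO-dissolved Tox21 10K compounds for 16 h at 37C. A LiveBLAzer B/G FRET substrate was loaded for 2 h at room temperature before fluorescence reading.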

[15] = target: Vitamin D3 receptor (Homo sapiens) (UniProt P11473); assay: qHTS assay to identify small molecule agonists of the vitamin D receptor (VDR) signaling pathway (AID 743222; calls by dose curve)
Procedure, shortened: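 Tox21 cell reporter format: VDR-bla line, 16 h compound exposure in 5% CO2 at 37C, then fluorescence intensity after 2 h with LiveBLAzer B/G FRET substrate.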

[16] = target: Peroxisome proliferator-activated receptor delta (Homo sapiens) (UniProt Q03181); assay: qHTS assay to identify small molecule antagonists of the peroxisome proliferator-activated receptor delta (PPARd) signaling pathway (AID 743215; active means well fitted inhibition curve with a large enough effect in the signal ratio in the repeat runs, not every such curve was filed as active; the % refers to the signal ratio;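 further: cells stimulated with agonist L165041 at 300 nM final during compound exposure; series mostly up to about 62 µM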)
Procedure, shortened: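 Here, a reporter line (HEK293H, beta-lactamase under a UAS) measures PPARd signaling. Compounds are tested against agonist L165041 at 300 nM final concentration over 17 h at 37 C, with fluorescence read after substrate.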

[17] = target: Vitamin D3 receptor (Homo sapiens) (UniProt P11473); assay: qHTS assay to identify small molecule antagonists of the vitamin D receptor (VDR) signaling pathway (AID 743223; active means well fitted inhibition curve with a large enough effect in the signal ratio in the repeat runs, not every such curve was filed as active; the % refers to the signal ratio)
Procedure, shortened: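 Quantitative HTS in VDR-bla reporter cells stimulated with 1alpha,25-dihydroxyvitamin D3, 3 nM final. Compound exposure 16 h, 37C, 5% CO2. Read-out: beta-lactamase FRET substrate fluorescence, 2 h RT.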

Measured: Potency

Sequence of Vitamin D3 receptor (Homo sapiens) (P11473 whole entry, looked up): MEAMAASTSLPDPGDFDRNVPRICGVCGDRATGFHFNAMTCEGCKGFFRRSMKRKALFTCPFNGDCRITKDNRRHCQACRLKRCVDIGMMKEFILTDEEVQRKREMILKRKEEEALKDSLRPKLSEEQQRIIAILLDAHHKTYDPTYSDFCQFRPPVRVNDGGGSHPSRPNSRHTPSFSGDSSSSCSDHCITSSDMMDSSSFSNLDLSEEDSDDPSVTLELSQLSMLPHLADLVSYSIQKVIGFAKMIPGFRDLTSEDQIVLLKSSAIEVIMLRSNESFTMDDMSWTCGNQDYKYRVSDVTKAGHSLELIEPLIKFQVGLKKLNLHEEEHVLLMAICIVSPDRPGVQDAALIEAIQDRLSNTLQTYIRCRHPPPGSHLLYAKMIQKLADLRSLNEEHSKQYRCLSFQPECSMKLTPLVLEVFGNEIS
Sequence of Peroxisome proliferator-activated receptor delta (Homo sapiens) (Q03181 whole entry, looked up): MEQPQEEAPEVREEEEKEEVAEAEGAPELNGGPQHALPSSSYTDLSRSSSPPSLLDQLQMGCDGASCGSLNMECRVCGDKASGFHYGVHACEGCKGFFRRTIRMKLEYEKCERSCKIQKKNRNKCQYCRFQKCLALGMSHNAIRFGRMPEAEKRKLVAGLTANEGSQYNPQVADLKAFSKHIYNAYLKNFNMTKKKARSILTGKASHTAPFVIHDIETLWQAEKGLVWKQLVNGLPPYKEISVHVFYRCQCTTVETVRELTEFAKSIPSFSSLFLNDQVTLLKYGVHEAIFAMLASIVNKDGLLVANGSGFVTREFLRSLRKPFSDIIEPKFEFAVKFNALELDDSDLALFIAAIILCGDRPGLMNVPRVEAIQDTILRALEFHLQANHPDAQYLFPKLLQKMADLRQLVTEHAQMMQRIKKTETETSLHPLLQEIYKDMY
Sequence of Bile acid receptor (Homo sapiens) (Q96RI1 whole entry, looked up): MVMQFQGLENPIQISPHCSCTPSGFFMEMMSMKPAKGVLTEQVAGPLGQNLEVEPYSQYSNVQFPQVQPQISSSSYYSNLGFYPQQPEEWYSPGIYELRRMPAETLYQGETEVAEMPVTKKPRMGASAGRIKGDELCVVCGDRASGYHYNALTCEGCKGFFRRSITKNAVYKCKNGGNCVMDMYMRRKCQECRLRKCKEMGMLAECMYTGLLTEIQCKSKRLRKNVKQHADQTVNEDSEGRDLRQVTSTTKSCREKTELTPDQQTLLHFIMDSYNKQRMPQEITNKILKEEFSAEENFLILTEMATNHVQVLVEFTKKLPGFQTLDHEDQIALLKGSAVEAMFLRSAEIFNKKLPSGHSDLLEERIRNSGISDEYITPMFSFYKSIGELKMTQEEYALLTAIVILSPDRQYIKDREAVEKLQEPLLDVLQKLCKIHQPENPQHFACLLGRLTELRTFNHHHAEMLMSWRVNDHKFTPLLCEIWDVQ
Sequence of Retinoic acid receptor RXR-alpha (Homo sapiens) (P19793 whole entry, looked up): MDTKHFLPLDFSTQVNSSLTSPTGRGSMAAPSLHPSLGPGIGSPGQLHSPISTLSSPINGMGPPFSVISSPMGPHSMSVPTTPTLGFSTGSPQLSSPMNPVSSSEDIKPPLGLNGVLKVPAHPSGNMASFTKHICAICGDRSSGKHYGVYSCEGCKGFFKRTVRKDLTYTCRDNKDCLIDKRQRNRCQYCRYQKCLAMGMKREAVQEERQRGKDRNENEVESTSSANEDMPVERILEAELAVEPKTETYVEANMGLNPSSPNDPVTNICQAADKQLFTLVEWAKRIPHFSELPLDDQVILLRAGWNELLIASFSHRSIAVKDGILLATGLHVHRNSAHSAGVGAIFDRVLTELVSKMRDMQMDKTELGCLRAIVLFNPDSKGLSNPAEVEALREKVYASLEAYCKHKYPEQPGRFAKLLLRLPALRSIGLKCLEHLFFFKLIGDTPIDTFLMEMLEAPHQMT

O=C/C(Cl)=C(/Cl)C(=O)O
active: [6] 48.5 µM and 34.4 µM | [7] 13.7 µM and 21.7 µM
inactive: [1] | [2] | [3] | [4] | [5] | [8] | [9]

Cc1ccc(C(=O)Cl)cc1
inactive: [6] | [7] | [10] | [9]

Oc1ccccc1Br
inactive: [6] | [7] | [11] | [8] | [10] | [9]

Cn1[nH]nnc1=S
active: [8] 49 µM
inactive: [6] | [7] | [11] | [10] | [9]

ClCCN1CCOCC1
inactive: [6] | [7] | [11] | [8] | [10] | [9]

CN(CCCC(O)c1cccnc1)N=O (stereo not drawn)
inactive: [6] | [7] | [8] | [10] | [9]

Nc1ccc([N+](=O)[O-])cc1Cl
inactive: [6] | [7] | [11] | [8] | [10] | [9]

Cl/C=C\CCl
inactive: [6] | [7] | [8] | [10] | [9]

CCSC(C)CC1CC(=O)C(/C(CC)=N/OC/C=C/Cl)=C(O)C1 (stereo not drawn)
inactive: [6] | [7] | [11] | [8] | [10] | [9]

CC(O)C#N (stereo not drawn)
inactive: [6] | [7] | [11] | [10] | [9]

CC(C)(C)C(O)C(Oc1ccc(-c2ccccc2)cc1)n1cncn1 (stereo not drawn)
active: [7] 27.3 µM | [9] 54.9 µM
inactive: [6]

C[C@@H](Oc1ccc(Cl)cc1Cl)C(=O)O
inactive: [6] | [7] | [11] | [8] | [9]

O=C(Nc1ccc2[nH]ccc2c1)c1cc2cc(F)ccc2n1Cc1cccc(F)c1
active: [2] 43.6 µM | [12] 54.9 µM | [13] 49 µM | [4] 43.6 µM | [5] 43.6 µM | [6] 48.6 µM | [7] 43.3 µM | [11] 27.5 µM
inactive: [14] | [15]

COc1ccc([N+](=O)[O-])cc1O
inactive: [6] | [7] | [11] | [8] | [10] | [9]

NC(=O)CCl
inactive: [6] | [7] | [11] | [10] | [9]

Oc1cccc(-c2ccccc2)c1
inactive: [6] | [7] | [11] | [10] | [9]

C[C@@H]1O[C@@H](O[C@@H]2C=C3CC[C@@H]4[C@H](CC[C@]5(C)[C@@H](c6ccc(=O)oc6)CC[C@]45O)[C@@]3(C)CC2)[C@H](O)[C@H](O)[C@H]1O
inactive: [8]
active: [2] 0.0119 µM | [3] 0.0106 µM | [5] 0.0134 µM | [6] 21.1 µM | [7] 15 µM

COC(=O)N(C(=O)N1COC2(C(=O)OC)Cc3cc(Cl)ccc3C2=N1)c1ccc(OC(F)(F)F)cc1 (stereo not drawn)
active: [7] 23.7 µM
inactive: [6] | [11] | [9]

CN(C)S(=O)(=O)N(SC(F)(Cl)Cl)c1ccccc1
active: [2] 27.5 µM | [3] 43.6 µM | [4] 15.5 µM | [5] 27.5 µM | [6] 5.45 µM | [7] 4.86 µM | [9] 21.9 µM

N#Cc1ccccc1Cl
inactive: [6] | [7] | [11] | [8] | [10] | [9]

CNC(C)Cc1ccc2c(c1)OCO2 (stereo not drawn)
inactive: [15] | [5] | [6] | [7] | [11]

Clc1ccc(CSC(Cn2ccnc2)c2ccc(Cl)cc2Cl)cc1 (stereo not drawn)
active: [2] 33.5 µM | [3] 23.7 µM | [7] 29.8 µM | [9] 26.8 µM
inactive: [6]

N#CCCC(Br)(C#N)CBr (stereo not drawn)
inactive: [1] | [14] | [3]
active: [6] 19.3 µM | [7] 21.7 µM | [9] 38.9 µM

COC[C@H](C)N(C(=O)CCl)c1c(C)csc1C
inactive: [6] | [7] | [8] | [10] | [9]

CC(C)CBr
inactive: [6] | [7] | [8] | [10] | [9]

O=[N+]([O-])c1cc(Cl)ccc1Cl
inactive: [6] | [7] | [11] | [8] | [10] | [9]

O=C(Cl)c1ccc(Cl)cc1
inactive: [6] | [7] | [11] | [8] | [10] | [9]

O=[N+]([O-])c1cc([N+](=O)[O-])c2ccccc2c1
inactive: [2] | [3] | [4] | [5] | [6] | [7] | [9]

O=CC(Br)(Br)Br
active: [2] 48.8 µM | [13] 13.8 µM | [3] 24.5 µM | [4] 17.3 µM | [5] 48.8 µM | [6] 7.67 µM | [8] 7.74 µM
inactive: [7]

BrCC(Br)c1ccccc1 (stereo not drawn)
inactive: [6] | [7] | [11] | [8] | [10] | [9]

SCc1ccco1
inactive: [6] | [7] | [9]

[Cl][Sn]([c]1ccccc1)([c]1ccccc1)[c]1ccccc1
active: [6] 0.411 µM | [7] 0.082 µM | [9] 0.585 µM

C[C@]12CC[C@H](O)C[C@H]1CC[C@@H]1[C@@H]2C[C@@H](O)[C@]2(C)[C@@H](C3=CC(=O)OC3)CC[C@]12O
inactive: [6] | [7] | [8]

CCc1cc(C)cc(CC)c1-c1c(OC(=O)C(C)(C)C)n2n(c1=O)CCOCC2
inactive: [6] | [7] | [11] | [10] | [9]

C[CH2][Hg][N]1C(=O)C2C(C1=O)C1(Cl)C(Cl)=C(Cl)C2(Cl)C1(Cl)Cl (stereo not drawn)
active: [6] 3.66 µM | [7] 2.31 µM | [11] 6.57 µM | [9] 4.14 µM

N#Cc1c(-c2ccc(Cl)cc2)[nH]c(C(F)(F)F)c1Br
inactive: [11]
active: [6] 0.611 µM

Cc1cc(Cl)ccc1O[C@H](C)C(=O)O
inactive: [6] | [7] | [8] | [10] | [9]

CC(C)(c1ccc(O)c(-c2ccccc2)c1)c1ccc(O)c(-c2ccccc2)c1
active: [7] 21.7 µM | [11] 17.4 µM | [9] 24.5 µM

CCCCOP(=O)(CCCC)OCCCC
inactive: [6] | [8] | [10] | [9]

Cc1cccc(OP(=O)(Oc2cccc(C)c2)Oc2cccc(C)c2)c1
inactive: [6] | [8] | [10] | [9]

CC(=O)c1cc(C(C)(C)C)cc2c1CCC2(C)C
inactive: [1] | [2] | [16] | [3] | [5] | [6] | [11] | [9]

CCC(C)c1cc(C(C)(C)C)cc(-n2nc3ccccc3n2)c1O (stereo not drawn)
inactive: [6] | [11] | [8] | [9]

N#Cc1ccccc1N
inactive: [7] | [11] | [8] | [10] | [9]

NC(=O)c1ccc(N)nc1
inactive: [8]
active: [6] 1.22 µM | [9] 13.8 µM

CCOP(=S)(OCC)SCS(=O)(=O)C(C)(C)C
inactive: [7] | [11] | [10] | [9]

CC(C)(COCC1CO1)COCC1CO1 (stereo not drawn)
inactive: [6] | [11] | [8] | [10] | [9]

OC(c1ccc(Cl)cc1)(c1ccc(Cl)cc1)C(Cl)(Cl)Cl
active: [6] 61.1 µM
not listed: [4] | [7] | [8] | [10] | [12] | [13]
inactive: all other assays above

C=CCOC(N)=O
inactive: [6] | [11] | [8] | [10] | [9]

COP(=O)(CCC(=O)NCO)OC
inactive: [7] | [11] | [8] | [10] | [9]

C[As+](C)(C)CC(=O)[O-]
active: [8] 43.6 µM
inactive: [10] | [9]

Cc1ccc(CCl)cc1
inactive: [7] | [11] | [8] | [10] | [9]
